Measured values as given in PubChem BioAssay (NCI).
Compounds without any hit were thinned out: in the full panel of roughly 79,000, 15% have a hit. A number with no mark means an inactive call. Calls of active or inactive are those of the source. No stated cut-off is given here; in the data, active means growth inhibition above about 70%; inactive means the rest.

Assay: NCI Yeast Anticancer Drug Screen. Data for the cln2 rad14 strain (AID 165);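 further: 0% = growth equal to vehicle treated cultures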
Settings: S. cerevisiae cln2 rad14 strain, at 50.0 µM, stronger effect = higher value
Method: Growth inhibition of yeast strains with defined genetic alterations is measured as a screen for potential anti-cancer activity. Selected strains with alterations in DNA damage repair or cell cycle control were exposed to compounds and growth inhibition was measured relative to vehicle treated controls. The strain used in this assay is cln2 rad14

In order of rising growth inhibition:
1. CC(=O)OCC(C)(C)C(OC(C)=O)C(C)C (stereo not given)  -46.8%
2. O=C(O)c1c[nH]c(=O)[nH]c1=O.[Cu+2]  -44.5%
3. O=[N+]([O-])c1ccc(-c2ccccc2-c2ccccc2)cc1  -38.1%
4. CC(C)(C)C1CCC2c3c([nH]c4ccccc34)C3C(=O)N(c4ccc(Br)cc4)C(=O)C3C2C1 (stereo not given)  -35.6%
5. O=[N+]([O-])c1ccc(N=CC2CCC=CO2)cc1 (stereo not given)  -27.9%
6. Cc1nc2ccccc2c(=O)n1NC(=S)Nc1ccc(Cl)cc1  -23.6%
7. C=CCNC(=S)Nc1cccc(OC(=O)Nc2ccc(Cl)c(Cl)c2)c1  -23.1%
8. CCCCCCCC/C=C\CCCCCCCCOC(=O)CC(O)C(=O)OCCCCCCCC/C=C\CCCCCCCC (stereo not given)  -22.9%
9. CCOC(=O)C1CC(=O)N(Cc2ccccc2)C(=O)N1 (stereo not given)  -16.9%
10. O=C1C2C3C=CC(CC3)C2C(=O)C2C3C=CC(C3)C12 (stereo not given)  -14.8%
11. C1=CC(c2ccccc2)C(c2ccccc2)C(c2ccccc2)=C1 (stereo not given)  -13.2%
12. COC(=O)C1(CC(=O)Cc2ccccc2)NC(=S)NC(=O)C1C#N (stereo not given)  -12.1%
13. COC1(OC)C(c2ccc([N+](=O)[O-])cc2)C([N+](=O)[O-])C1(OC)OC (stereo not given)  -11.4%
14. O=C1OC(c2ccccc2)=N/C1=C\c1ccc(F)cc1  -10.2%
15. Cc1cc(O)c(Br)cc1C  -5.45%
16. CCC(=O)C(=O)c1ccccc1  -2.35%
17. O=C/C=C/N=c1ccn(O)cc1  -2.1%
18. CCOC(=O)C1Sc2ccccc2N=C1C (stereo not given)  -1.25%
19. OC1(c2ccccc2)C=C(c2ccccc2)C=C(c2ccccc2)O1 (stereo not given)  0.9%
20. C=CCCCCCCCC(O)C1C[C@H](O)C(CCCCC)O1 (stereo not given in full)  1.15%
21. COc1cc(NCCC2CCCCN2C)c2ncccc2c1 (stereo not given)  1.8%
22. CCOC(=O)Nc1c2ccccc2c(NC(=O)OCC)c2cc(Cl)ccc12  3.25%
23. Cc1cc2c(cc1C)NC1C(=O)C(c3ccccc3Cl)OC1=N2 (stereo not given)  4.55%
24. CCCCC(C)C(C)O (stereo not given)  11.2%
25. Cc1cc(C(=O)O)c2c([nH]1)c(C)cc1nc3ccccc3c12  12.1%
26. COc1cc(Br)c(Br)cc1Br  12.5%
27. Cc1ccc(SCC(=O)O)c(C)c1  14%
28. C/C(=N\NC(N)=O)c1ccc(Cl)c(-n2cccc2)c1  14.3%
29. CCOP(=O)(OCC)C(Cc1cn(S(=O)(=O)c2ccc(C)cc2)cn1)C(=O)O (stereo not given)  16.2%
30. COc1ccccc1NCC(=O)Nn1c(C)nc2ccc(S(=O)(=O)Nc3ccccc3OC)cc2c1=O  16.2%
31. Brc1cccc(C2SCc3nc4ccccc4n32)c1 (stereo not given)  19.9%
32. COC1(c2ccccc2)OC(=O)C(C)(C)c2ccccc21 (stereo not given)  22.1%
33. CC(C)[C@@H]1CC[C@@H](C)C[C@H]1OC(=O)c1c2n(c3ccccc13)C[C@H]1OC(C)(C)O[C@@H]21  22.9%
34. C/C(C=C(C#N)C#N)=C\c1ccc(F)cc1  30.9%
35. COC(=O)c1ccccc1N=NNc1ccc2c(=O)c3ccccc3[nH]c2c1  34.5%
36. O=C(O)C(NCCCNC(C(=O)O)c1ccccc1)c1ccccc1 (stereo not given)  37.6%
37. C[C@@]12CCC3C1C=C1C(=O)c4cc(O)ccc4C(=O)[C@]1(O2)[C@@]3(C)C=O  51.1%
38. CCCCCCC(O)C/C=C\CCCCCCCC(=O)O (stereo not given)  62.9%

For `Cc1cc([O-])c([I+]c2ccccc2)c(=O)[nH]1`, the growth inhibition was 95.6% (active).
In the case of `O=C(c1ccc(Cl)cc1)C(Br)C(C[N+](=O)[O-])c1ccccc1` (stereo not given), the growth inhibition is reported as 97.2% (active).
